Bioassay records as filed in PubChem.
In the library only some 17% were active in any assay of this set; here they are far more common.
ClpP mod: qHTS Assay for Activators of ClpP; ATP-dependent Clp protease proteolytic subunit (Bacillus subtilis (strain 168)), P80244; purified B. subtilis ClpP, FRET peptide cleavage, 20 min; Potency, µM (top dose mostly 57.5 µM), without a hit: at the highest dose activity change, negative = active; actives 1.9% (n = 340,000); AID 651965, 2013; active means well fitted falling curve with a large enough effect; inconclusive means small, poorly fitted or top-dose-only effect; inactive means no such curve, though single readings can be large or run the other way; further: the source files actives as falling curves though it sought activators and does not explain the sign; nearly all actives have a fitted effect of over 65% in size
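FRET quenching reversal measured ClpP activation: 10 microg/mL B. subtilis ClpP at pH 8 with the FRET-FV decapeptide, read at 430 nm after 320 nm excitation. The 20-min minus 0-min signal was scaled between DMSO/no-enzyme wells and ADEP (5.8 microM final).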
TDP1 cell CPT: DT40-hTDP1 cell growth loss with CPT | chicken DT40 Tdp1-/-;hTDP1 cells + 20 nM CPT, ATP luminescence, 48 h | Potency, µM (doses to about 46.2 µM), for inactives: top-dose activity change, negative = growth inhibition, most hits filed as inhibitors | actives 12% (n = 420,000); further: on the % scale 0 is the no-effect control and ±100 the full control effect; nearly all actives have a fitted effect of over 55% in size
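Cell growth measured by CellTiter-Glo luminescence after a minimum 48 h, 37 C compound exposure with 20 nM CPT in Tdp1-knockout DT40 cells stably expressing hTDP1, seeded 400/well; qHTS titration format.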
TDP1 cell noCPT: qHTS for Inhibitors of human tyrosyl-DNA phosphodiesterase 1 (TDP1): qHTS in cells in absence of CPT | actives 15% (n = 420,000) | AID 686978, 2013 | Potency, µM (top dose mostly 46.2 µM), for inactives: at the highest dose activity change, negative = growth inhibition, usual class: inhibitors | DT40 Tdp1-/- hTDP1 cells, no CPT, ATP luminescence, 48 h; further: on the % scale 0 is the no-effect control and ±100 the full control effect; nearly all actives have a fitted effect of over 55% in size
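Seeded 400 DT40-hTDP1 cells/well (vehicle DMSO, no 20 nM CPT); pinned compounds; ≥48 hr at 37 °C; CellTiter-Glo luminescence as viability measure.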
TDP1 inh: inhibitors of human tyrosyl-DNA phosphodiesterase TDP1; recombinant TDP1, AlphaScreen DNA substrate cleavage; Q9NUW8; Potency, µM (highest dose often 130 µM), inactives show at the top dose activity change, negative = inhibition, hits mostly inhibitors; AID 485290; actives 0.28% (n = 350,000); further: on the % scale 0 is the no-effect control and ±100 the full control effect; nearly all actives have a fitted effect of over 40% in size
Target sequence (Q9NUW8 whole entry, looked up): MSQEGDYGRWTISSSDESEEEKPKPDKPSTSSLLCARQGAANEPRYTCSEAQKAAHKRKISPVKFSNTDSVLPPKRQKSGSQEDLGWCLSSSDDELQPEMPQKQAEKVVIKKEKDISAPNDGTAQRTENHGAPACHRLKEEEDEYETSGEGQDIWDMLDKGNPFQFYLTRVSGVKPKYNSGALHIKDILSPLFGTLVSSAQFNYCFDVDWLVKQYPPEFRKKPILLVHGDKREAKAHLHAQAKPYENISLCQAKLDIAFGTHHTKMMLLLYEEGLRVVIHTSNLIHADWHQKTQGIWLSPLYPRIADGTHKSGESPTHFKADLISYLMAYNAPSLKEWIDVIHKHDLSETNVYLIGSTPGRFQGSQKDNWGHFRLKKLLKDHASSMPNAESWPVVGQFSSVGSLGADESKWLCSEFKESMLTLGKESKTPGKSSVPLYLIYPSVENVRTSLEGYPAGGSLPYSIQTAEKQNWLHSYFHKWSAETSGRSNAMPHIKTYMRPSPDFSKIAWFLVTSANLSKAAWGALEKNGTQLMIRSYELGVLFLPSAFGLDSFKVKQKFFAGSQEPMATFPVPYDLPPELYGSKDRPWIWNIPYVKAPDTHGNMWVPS
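Steps: enzyme plus compound, 15 min RT; add biotin/phosphotyrosine-FITC oligonucleotide (15 nM final), react 5 min; add donor/acceptor beads (10 ug/ml final), 10 min; read AlphaScreen. Tdp1 at 1 nM final.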
Numbers without * were called inactive; ? = inconclusive; . = no result given; [ ] = remark or other dose. Unless noted, the call rests on the fitted dose curve; in most records, active means well fitted curve in the direction sought with a large enough effect; inconclusive means small, poorly fitted or top-dose-only effect, or another doubt; inactive means no such curve, though single readings can be large; an effect the other way counts as inactive or inconclusive. Potency means the concentration at half of the fitted maximal effect.

SMILES	ClpP mod	TDP1 cell CPT	TDP1 cell noCPT	TDP1 inh
CCN(CC(=O)Nc1ccc(OC)cc1)C(=O)c1ccc2c(=O)n3c(nc2c1)CCC3	-1%	6%	-16%	1%
O=C(c1cc(-c2ccc(F)cc2)on1)N1CCCC1	-1%	-3%	-22%	-3%
COc1cccc(C(=O)COC(=O)c2cc(-c3cccs3)nc3ccccc23)c1	4%	?	16µM*	.
COc1ccc(CC(=O)NCCS(=O)(=O)N2CCN(c3ccccc3OC)CC2)cc1	2%	29µM*	?	.
CSc1nc(N(CCO)CCO)c2sc3nc(-c4ccco4)c4c(c3c2n1)CCC4	-28%	16µM*	12µM*	1%
CC1=C(C(=O)N2CCOCC2)CC(CC(=O)NC2CCCCC2)C(=O)N1Cc1ccccc1 (centres undefined)	-2%	-2%	-13%	.
COc1ccc(C(=O)Nc2ccc3oc(-c4cc(Cl)ccc4Cl)nc3c2)cc1Br	?	-3%	6%	-7%[12.3 µM]
COc1ccccc1/C=C/C=N/NC(=O)c1cc(-c2ccco2)[nH]n1	.	?	18µM*	5%
COc1ccc(/C=C/c2ccc3ccccc3[n+]2C)c(OC)c1OC	1%	1.4µM*	1.1µM*	.
O=C(/C=C/c1ccc(F)cc1)NC(=S)Nc1ccccc1C(=O)NC1CCCCC1	-1%	16µM*	13µM*	8%
CCOC(=O)c1cc(S(=O)(=O)Nc2ccc(OC(F)(F)F)cc2)[nH]n1	0%	-29%	-15%	7%
COc1ccc2[nH]cc(CCNC(=O)c3cnn(-c4ccc(C)cc4)c3C3CCN(C(=O)OC(C)(C)C)CC3)c2c1	-2%	9.2µM*	5.2µM*	7%
CCC(c1nnnn1Cc1ccccc1)N1CCN(C(=O)c2ccco2)CC1 (centres undefined)	-2%	-14%	-27%	4%
O=C(c1ccc(N2C(=O)C3CCCCC3C2=O)cc1)N1CCCCC1 (centres undefined)	0%	7%	-6%	6%
COc1ccc(-c2csc(Nc3cccc(C)n3)n2)cc1	-2%	?	?	5%
CCN1C(=O)[C@H]2[C@@H](c3ccc(OC)cc3)N[C@]3(CCCN(Cc4ccc(OC)cc4)C3=O)[C@H]2C1=O	2%	-10%	-10%	.
Cc1cc(C(=O)NNc2ccc(C(C)C)cc2)n(C(C)(C)C)n1	0%	?	-29%	5%
COc1cc2c(cc1OC)/C(=C/C(=O)c1ccc(OC)c([N+](=O)[O-])c1)NCC2	.	?	18µM*	.
C(=C\c1ccccc1)/CN1CCN(C(c2cccc3ccccc23)c2nnnn2-c2ccc3c(c2)OCCO3)CC1 (centres undefined)	-1%	13µM*	8.2µM*	.
COc1ccc(C(=O)C2CCCN(Cc3cccc4c3OCO4)C2)cc1OC (centres undefined)	-11%	?	9.2µM*	.
Cc1nc2c(c(=O)n1CCC1=CCCCC1)c1nc3ccccc3nc1n2/N=C/c1ccco1	-12%	16µM*	23µM*	.
Cc1ccc(Cn2c(C(=O)Nc3ccc(Cl)cc3)cc3sccc32)cc1	?	?	-28%	1%
Cc1c(C(=O)NCCN2CCOCC2)cnn1-c1nccc(-c2cc3ccccc3o2)n1	.	-17%	-18%	.
CN(C)S(=O)(=O)c1cccc(NC(=O)CSc2nc3c(cc2C#N)C(=O)CC(C)(C)C3)c1	-3%	9.2µM*	7.3µM*	4%
CNC(=O)COc1ccc(S(=O)(=O)N2CCCC2)cc1	-9%	29µM*	?	2%
SMILES	ClpP mod	TDP1 cell CPT	TDP1 cell noCPT	TDP1 inh
COC(=O)c1nccc2c1[nH]c1ccccc12	-11%	?	23µM*	.
Cc1ccc(S(=O)(=O)N2N=C3CCCCC3C2(O)C(F)(F)F)cc1 (centres undefined)	.	0%	-23%	5%
Cc1ccccc1-c1cc2nc(NCc3ccc4occc4c3)n(C)c(=O)c2s1	-28%	18µM*	?	.
Cc1cc(NC(=O)C2CCCC2)n(-c2nc3ccccc3[nH]2)n1	9%	18µM*	?	8%
CCOc1ccccc1N1CC(C(=O)Nc2c(C)n(C)n(-c3ccccc3)c2=O)CC1=O (centres undefined)	.	7%	0%	4%
CN=C(NC)NCc1ccccc1	.	-1%	6%	.
COc1ccc(CCC(=O)NCC23CC4CC(CC(C4)C2)C3)cc1	0%	-27%	-16%	.
O=C(Nc1nnc(-c2ccco2)o1)c1ccc(S(=O)(=O)N2CCCCC2)cc1	3%	21µM*	13µM*	.
Cn1cc(S(=O)(=O)c2ccc(Cl)cc2)c(=O)c2cc(F)c(N3CCCC3)cc21	-25%	21µM*	16µM*	-6%
CC(=O)N(CCc1ccccc1)c1ccc2c(c1)C1CC2CCN1C(=O)OCc1ccccc1 (centres undefined)	0%	8.2µM*	6.5µM*	.
Fc1ccc(-c2csc(Nc3ccccn3)n2)cc1	-4%	16µM*	?	7%
O=C(CSc1ccccc1)N(c1ccc(Br)cc1)c1nccs1	0%	?	-30%	-1%
Cc1ccc(C)c(NS(=O)(=O)c2ccc(OCC(=O)N3CCCC3)cc2)c1	-1%	-16%	-6%	4%
Cc1c(C(=O)NCc2ccccc2)c(-c2ccccc2)nn1-c1ccccc1	1%	23µM*	?	6%
c1ccc2c(NC3CCNCC3)nc(-c3ccoc3)nc2c1	.	-3%	-3%	.
CCOC1(C)OCC(=O)[C@]2(CCC3C4CCC5=CC(=O)C=CC5(C)C4C(=O)CC32C)O1 (some centres undefined)	-5%	-4%	?	3%
Cc1csc2ncnc(N3CCN(S(=O)(=O)c4cccc(C(F)(F)F)c4)CC3)c12	-8%	9.2µM*	3.7µM*	2%
CCCN1CNc2c(c(=O)[nH]c(=S)n2CCc2cc(C)ccc2C)C1	-3%	?	13µM*	-3%
CC[n+]1c(/C=C(\C)Nc2ccccc2)sc2ccccc21	2%	10µM*	18µM*	3%
COc1cc(OC)nc(Nc2nc(C(N)CCc3ccccc3)cs2)n1 (centres undefined)	-2%	26µM*	?	.
O=S(=O)(NC1CCN(Cc2ccccc2)CC1)c1ccc(F)c(F)c1	-1%	6%	2%	.
CCOc1ccc(NC(=O)CN(C)C(=O)c2cccc3ccccc23)cc1OCC	-1%	-2%	?	0%
Cc1ccccc1Nc1c(-c2ccc(N3CCOCC3)cc2)nc2ccc(Cl)cn12	4%	18µM*	16µM*	8%
COc1cc2c(cc1OC)CN(c1ccc(-c3ccccc3OC)nn1)CC2	-2%	?	23µM*	4%
CCOc1cc(CNC(=O)CSc2n[nH]c(-c3ccccc3)n2)cc(OCC)c1OCC	-1%	21µM*	?	5%
CCOC(=O)C1(C)CCCCN1C(=O)c1cccc(Cl)c1 (centres undefined)	0%	21µM*	15µM*	.
CCN(CC)C(=O)c1cccc(-c2csc(C(C)(O)c3ccncc3)n2)c1 (centres undefined)	-3%	18µM*	21µM*	.
